Out of some 5,500 compounds screened, about 2,000 (36%) were called active. About 18% were inconclusive and are not listed. Rule as the data show it: active = normalized growth mostly below about 0.91 (no sharp cut-off); inconclusive = no clear call, values can overlap the other calls; inactive = mostly above about 0.92. This is one part of the list.
Experiment: chemical genetic growth profiling, strain panel (AID 1159580);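 also: tested at 20 µM; growth read once vehicle control cultures reached saturation at 30 °C; 1 = growth at the plate median or of vehicle wells; lower values mean less growth of the strain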
Settings: S. cerevisiae deletion strains, growth OD

Measured: normalized growth

Nc1ccc(N=Nc2ccc(S(N)(=O)=O)cc2)c2ccccc12
inactive: locus YAL013W, strain DEP1, stronger effect = lower value 0.999 | locus YBR229C, strain ROT2, stronger effect = lower value 1 | locus YCL061C, strain MRC1, stronger effect = lower value 0.998 | locus YDL101C, strain DUN1, stronger effect = lower value 0.98 | locus YDR150W, strain NUM1, stronger effect = lower value 0.906 | locus YEL061C, strain CIN8, stronger effect = lower value 0.989 | locus YGR078C, strain PAC10, stronger effect = lower value 1 | locus YGR229C, strain SMI1, stronger effect = lower value 1 | locus YHR030C, strain SLT2, stronger effect = lower value 1.04 | locus YHR087W, strain rtc3, stronger effect = lower value 0.995 | locus YJL187C, strain SWE1, stronger effect = lower value 1.01 | locus YJR043C, strain POL32, stronger effect = lower value 1 | locus YJR075W, strain HOC1, stronger effect = lower value 1.02 | locus YLR039C, strain RIC1, stronger effect = lower value 0.983 | locus YLR058C, strain SHM2 (second series), stronger effect = lower value 1.01 | locus YLR085C, strain ARP6, stronger effect = lower value 1.03 | locus YLR262C, strain YPT6, stronger effect = lower value 1 | locus YML094W, strain GIM5, stronger effect = lower value 0.986 | locus YMR219W, strain ESC1, stronger effect = lower value 0.994 | locus YMR263W, strain SAP30, stronger effect = lower value 0.916 | locus YNL153C, strain GIM3, stronger effect = lower value 1 | locus YNL298W, strain CLA4 (second series), stronger effect = lower value 0.982 | locus YNL322C, strain KRE1, stronger effect = lower value 0.997 | locus YNR030W, strain Alg12, stronger effect = lower value 1.01 | locus YPL055C, strain LGE1, stronger effect = lower value 0.893 | locus YPL241C, strain CIN2, stronger effect = lower value 1 | locus YPR135W, strain CTF4, stronger effect = lower value 1.06

— PubChem BioAssay AID1159580 (chemical genetic matrix, 2015)
